Screening results as filed in PubChem BioAssay.
HEK293 tox: cytotoxic compounds in HEK 293 cells; Potency, µM (doses to about 115 µM), most hits filed as inhibitors; HEK 293 viability, ATP luminescence (CellTiter-Glo), 48-72 h; 94,000 compounds, 6.6% hits; note: nearly all actives have a fitted effect of over 60% in size
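Luminescence from cellular ATP, measured with CellTiter-Glo, indicates HEK 293 viability. Cells plated at 250 cells/well are treated with compound for 48 or 72 hr at 37 degree Celsius before reagent addition.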
Luciferase inh: inhibitors of firefly (Photinus pyralis) luciferase; Potency, µM (series often up to 115 µM), usual class: inhibitors; purified P. pyralis luciferase, luminescence, biochemical; AID 1347043; 76,000 compounds, 2.5% hits; note: nearly all actives have a fitted effect of over 65% in size
Target sequence (P08659 whole entry, looked up): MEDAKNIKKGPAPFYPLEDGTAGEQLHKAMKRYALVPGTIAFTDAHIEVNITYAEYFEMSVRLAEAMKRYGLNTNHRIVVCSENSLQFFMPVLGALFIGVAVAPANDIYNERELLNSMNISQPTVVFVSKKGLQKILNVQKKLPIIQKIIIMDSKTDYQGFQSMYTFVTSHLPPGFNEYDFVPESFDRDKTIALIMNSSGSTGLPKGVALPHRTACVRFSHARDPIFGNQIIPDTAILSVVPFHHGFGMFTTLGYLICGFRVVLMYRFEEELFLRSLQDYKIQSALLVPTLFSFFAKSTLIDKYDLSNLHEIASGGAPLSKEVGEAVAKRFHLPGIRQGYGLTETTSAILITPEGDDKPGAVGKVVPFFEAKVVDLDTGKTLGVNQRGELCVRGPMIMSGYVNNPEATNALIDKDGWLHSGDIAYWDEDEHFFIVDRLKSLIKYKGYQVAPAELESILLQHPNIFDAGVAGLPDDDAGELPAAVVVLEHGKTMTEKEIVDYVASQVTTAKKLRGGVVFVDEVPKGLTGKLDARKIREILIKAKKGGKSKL
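Luminescence read by CCD imaging after purified firefly luciferase (10nM final) was added to substrate buffer holding 10uM D-luciferin and 10uM ATP, pH 7.5, pre-dosed with compound.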
NPR1 antag: antagonists of human natriuretic peptide receptor Npr1; AID 1347048; 76,000 compounds, 1.6% hits; Potency, µM (series often up to 46.3 µM), actives largely listed as inhibitors; HEK293 hNpr1 GloSensor cGMP, ANP-stimulated luminescence; calls by dose curve; note: nearly all actives have a fitted effect of over 60% in size
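Compound pre-incubated 30 min at room temperature on GloSensor-loaded HEK293 cells stably carrying hNpr1 and the pGS-40F cGMP biosensor. Stimulation uses hNppA at 0.1 nM final; luminescence is taken at baseline and 20 min post-agonist.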
3T3 cytotox: cytotoxic compounds in NIH 3T3 cells. Potency, µM (titrated, usually from 96.7 µM), usual class: inhibitors. NIH 3T3 viability, CellTiter-Glo ATP luminescence, 48-72 h. 94,000 compounds, 4.3% hits. AID 1345082; note: nearly all actives have a fitted effect of over 55% in size
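NIH 3T3 cells at 400 cells/well received 23 nL of compound by pintool and were incubated 48 or 72 h at 37 °C. Viability was read as ATP-coupled CellTiter-Glo luminescence.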
Numbers stand for hits; . = inactive; ? = inconclusive; / = not tested or not shown. The list is not random: actives were taken first. Their share in the collection is about 11%. Unless noted, calls come from the whole dose curve; as a rule, active = well fitted curve in the direction sought with a large enough effect; inconclusive = small, poorly fitted or top-dose-only effect, or another doubt; inactive = no such curve, though single readings can be large; an effect the other way counts as inactive or inconclusive.

SMILES	HEK293 tox	Luciferase inh	NPR1 antag	3T3 cytotox
O=C(c1ccc(C(F)(F)F)cc1)N1CCC2(CC1)CC(c1cccc(C(F)(F)F)c1)=NO2	39.8µM	.	.	?
COc1cc(-c2nccc3c(=O)cc(N(C)c4ccccc4)oc23)ccn1	?	.	.	10µM
COc1ccc(C2NC(=O)N(CC(=O)N3CCCCCC3)C3=C2C(=O)OC3)cc1 (stereo not drawn)	.	.	.	.
O=C(N[C@H]1CO[C@H]2[C@@H]1OC[C@@H]2n1cc(-c2ccccc2)nn1)c1ccc(C(F)(F)F)cc1	40µM	.	?	?
O=C(Nc1cc(F)cc(F)c1)N1CCCC2(C1)Nc1cccnc1NC2=NC1CCCC1 (stereo not drawn)	39.8µM	.	.	?
O=C(NC1CCN(Cc2cccc(-c3ccc(F)cc3F)c2)CC1)C1CCCC1	.	/	/	.
COc1ccc(C2Cn3nnc(-c4noc(COc5ccccc5)n4)c3CO2)cc1 (stereo not drawn)	.	.	.	.
O=C(C1CCCN1C(=O)c1ccccc1F)N1CCC(c2ccccc2)CC1 (stereo not drawn)	.	/	/	?
CN(C)CCCOCC1(C)COc2ccc(C(=O)N3CCOCC3)cc2N1 (stereo not drawn)	.	.	.	?
CCOC(=O)c1ccc(N2CCN(C(=O)C3=CC(C)(C)COc4ccc(OC)cc43)CC2)cc1	35µM	/	/	?
Cc1cccc(NC(=O)N2CCCCC2c2nc(-c3cccnc3)n[nH]2)c1 (stereo not drawn)	.	/	/	.
C[S+](=O)([O-])NCCn1ccc2cc(OC3CCN(C(=O)C4CCCC4)CC3)cnc21	?	.	.	100µM
CN(C)C(=O)NC1CCN(c2nccc(Nc3ccccc3Cl)n2)CC1	44.7µM	/	/	28.2µM
COc1ccc(C(=O)N2CCCN(C)c3ccccc32)c(C)c1	45µM	.	.	?
CN(Cc1cccnc1)c1nc2c(c(=O)[nH]1)CCN(Cc1ccccc1C(F)(F)F)CC2	20µM	.	?	?
CCOC(=O)c1cccc(NC(=O)c2c(C)oc3ccn(Cc4ccc(F)cc4)c(=O)c23)c1	40µM	.	.	?
CN1CCNc2cc(-c3ccc(N4CCOCC4)cc3)ncc2C1	?	.	.	?
COc1ccc(NC(=O)[C@@H]2C[C@H](c3ccc(F)cc3)N(Cc3csc(C)n3)C2)c(C)c1	89.1µM	.	.	70.8µM
CC(=O)NCC(=O)N1Cc2ccccc2CC2(CCCCN2CC2CCNC2)C1 (stereo not drawn)	.	/	/	.
O=C(NCCc1cnc[nH]1)c1ccc(-c2ncc3cnc(-c4cccc(F)c4)cn23)cc1	89µM	.	.	50µM
O=C1CC(c2ccccc2)N(Cc2ccc3[nH]ccc3c2)CCCCCN1 (stereo not drawn)	?	.	.	?
O=C1Nc2ccc(-c3ccc(Cl)cc3)cc2C(=O)N2CCN(C(=O)C3CCCCC3)C[C@H]12	39.8µM	.	.	?
Cc1ccc(Cn2c(C3CCN(C(=O)c4c(F)cccc4F)CC3)n[nH]c2=O)cc1	.	.	.	.
Cc1ccc(-c2cc(N3CCCN(C(=O)c4cccnc4)CC3)n[nH]2)cc1C	.	.	.	.
OCC1CCN(c2ccc(-c3nc(CCCc4ccccc4)no3)cn2)CC1	?	?	12.6µM	?
SMILES	HEK293 tox	Luciferase inh	NPR1 antag	3T3 cytotox
CCc1nc(-c2c(-c3ccccc3)ncn2CCc2ccncc2)c(C)[nH]1	.	.	.	.
COc1cc(-c2nc(-c3c(C)noc3C)cc3c2cc(C)n3CCN(C)C)ccn1	70.8µM	.	.	?
O=c1c2nc(-c3ccccc3)ccc2ncn1Cc1ccccn1	.	.	.	79µM
CSc1cccc(NC(=O)Nc2cccc(-c3ccc(N4CCCC4)nn3)c2)c1	?	1.8µM	.	?
Cc1ccc(-c2ccccc2CN2CCC(C(=O)NC3CCCC3)CC2)cc1Cl	.	/	/	.
O=C(C[C@H]1NC(=O)c2ccccc2NC1=O)Nc1nc(-c2cccnc2)cs1	44.7µM	.	.	?
c1ccc(CN2CCNc3cc(-c4cccnc4)ncc3C2)cc1	?	.	.	.
O=C(Cc1ccsc1)N1CCC2(CC1)CC(N(Cc1ccc(F)cc1)C1CC1)CCO2 (stereo not drawn)	?	.	.	?
CCCCNC(=O)c1cccc2c1CCN2S(=O)(=O)c1ccccc1	?	.	.	?
CCc1nc2c(c(-c3ccc(Cl)cc3)n1)CN(C(=O)c1ccc(C(F)(F)F)cc1)CC2	?	.	.	?
COc1ccc(CNC(=O)C2CCN(Cc3ccccc3-c3ccccc3F)CC2)cc1	45µM	/	/	?
CC(C)N1CC(C(=O)NCc2cccc(Cl)c2)NC1=O (stereo not drawn)	.	/	/	.
CNC(=O)c1cc(C)nc2onc(C3CCCN(C(=O)NC(C)C)C3)c12 (stereo not drawn)	.	/	/	.
CCOc1ccc(C2Cn3nnc(-c4nc(-c5ccsc5)no4)c3CO2)cc1 (stereo not drawn)	.	?	.	.
COc1ccc(-c2cc(-c3cccc(CO)c3)cn3cncc23)cn1	?	.	.	39.8µM
COc1ccccc1-n1c(=O)c(C(=O)N2CCC(Cc3ccccc3)CC2)nc2cccnc21	.	/	/	.
CC(C)c1cccc(-c2cc(NCc3ccccn3)nc3[nH]ccc23)n1	44.7µM	?	.	?
Clc1ccc(CN2CC[C@H](c3nc4cc(Cl)ccc4o3)C2)cc1	?	?	.	?
Cc1cc2cc(-c3c(C)noc3C)nc(NCCN(C)C)c2o1	100µM	.	.	?
O=C1NCCCCCN(C(=O)c2ccoc2)[C@H]2CCCC[C@@H]12	.	.	.	.
O=C(C1CCN(Cc2ccccc2-c2ccccc2F)CC1)N1CCOCC1	.	/	/	.
CC(C)c1nc2c(c(-c3ccc(O)cc3)n1)CN(Cc1ccc(N(C)C)cc1)CC2	79µM	.	.	.
COCCNC(=O)c1nc2c(o1)CCN(Cc1ccc(OC)cc1)CC2	?	.	.	?
O=C1CCN(S(=O)(=O)c2ccccc2)CCCN(Cc2cn[nH]c2-c2ccc(F)cc2)CCN1	.	.	.	.
O=C(NCc1ccccc1)C1CCN(Cc2ccccc2-c2ccccc2F)CC1	50µM	/	/	?
SMILES	HEK293 tox	Luciferase inh	NPR1 antag	3T3 cytotox
O=C(NCc1ccc(F)c(F)c1)c1ccc2nnc(-c3cccc(C(F)(F)F)c3)n2c1	31.6µM	/	/	25.1µM
Cc1ccc(-c2c(C(=O)NCCCc3ccccc3)nc3sccn23)cc1	17.8µM	/	/	28.2µM
CN(C)c1cccc(C(=O)N2CCCN(c3cc(-c4ccc(F)cc4)[nH]n3)CC2)c1	?	22µM	.	.
Cc1cc(C(=O)N2C[C@@H](Oc3ccccc3)C[C@H]2C(=O)N2CCCC2)nn1C	.	.	.	.
Cc1ccc(-n2cc(CN3CCCCC3C(N)=O)c(-c3cccc(C)c3)n2)cc1 (stereo not drawn)	50.1µM	?	.	79.4µM
COc1ccc(-c2cc(C[C@H]3CNCC[C@H]3CC(=O)NCc3cccs3)no2)cc1	56µM	.	.	89µM
CCOc1cc(C(=O)N2CCC(Cc3nc(-c4ccc(F)cc4)no3)CC2)cc(OCC)c1OCC	35.5µM	.	?	31.6µM
CN(C)C(=O)CCc1ccc(CC2CCN(C(=O)CCC3CCCC3)CC2)cc1	25µM	/	/	?
